The campaign covered roughly 48,000 compounds. About 13,000 (27%) showed an effect of 50% or more. The list shows a part of the results.
These compounds were tested on Wolbachia pipientis (assay: Anti-Wolbachia Cell-Based Screen). Settings: 5 µM.
Type: functional
Parameters: scale not given: in the data most compounds retested in dose-response had high values
With N[C@H]1CN(C(=O)Cc2cc(F)cc(Cl)c2)C[C@@H]1C1CC1 the “Percent Effect” value was -8.09%.
For Cc1ccc2nc(C)c(C)c(C(=O)NCCCn3cnnc3)c2c1, the “Percent Effect” value was -1.384%.
O=C(c1cscn1)N1C[C@H](OCc2cccnc2)[C@H]2COC[C@H]21 was tested, and the “Percent Effect” value was 102.7%.
For CC(C)(C)OC(=O)N1CCN(S(C)(=O)=O)C2(CCCCC2)C1, the “Percent Effect” value was 138.8%.
COCC(=O)N1CCOC2(CCCN(c3cnccn3)C2)C1.O=C(O)C(F)(F)F (centres undefined) was tested, and the “Percent Effect” value was -12.12%.
With CN(Cc1ccncc1)C(=O)NCc1nnc2n1CCCCC2 the “Percent Effect” value was 124.1%.
CN(CCO)Cc1cc(Cl)ccc1OCC(O)CN1CCCCCC1 (centres undefined) was tested, and the “Percent Effect” value was 92.98%.
With c1ccc(-c2nc(CN3CCOC(Cn4cncn4)C3)cs2)cc1 (centres undefined) the “Percent Effect” value was 125.5%.
With CCc1nnc2n1CCN(C(=O)c1cnc3c(cnn3C(C)C)c1)C2 the “Percent Effect” value was -2.522%.
With N#Cc1cnn(-c2ccc(C(=O)Nc3ccccn3)cc2)c1N the “Percent Effect” value was 2.958%.
For CCCS(=O)(=O)N1CCC2(CN(c3ccsc3)C(=O)CN2C)C1.O=C(O)C(F)(F)F (centres undefined), the “Percent Effect” value was 2.599%.
In the case of COCC(=O)N1CCN2C(=O)OC[C@H]2C1, the “Percent Effect” value was -11.81%.
In the case of O=C(C1=CCCC1)N1C[C@@H]2COC[C@]2(COc2ncccc2F)C1.O=C(O)C(F)(F)F, the “Percent Effect” value was 91.91%.
With O=C(CSC(F)(F)F)N1CCC2(CCCN(C3CCOCC3)C2=O)C1 (centres undefined) the “Percent Effect” value was 96.55%.
With COCC(NC(=O)NCc1cccc(Cl)c1)c1ccco1 (centres undefined) the “Percent Effect” value was 4.656%.
COc1cc(OC)c(-c2nc3c([nH]2)c(C2CC2)nn3C)cc1OC was tested, and the “Percent Effect” value was 11.95%.
In the case of O=C(O)C(F)(F)F.O=C([C@H]1C[C@@H]2CCN(C3CCOCC3)C[C@H]2O1)N1CCCC1, the “Percent Effect” value was 103.9%.
In the case of COC(=O)c1ccc(N2CCN(C(=O)c3cnn(C)c3)C(C)C2)cc1 (centres undefined), the “Percent Effect” value was 5.538%.
With O=C(c1cccc(CNC/C=C/c2ccccc2)c1)N1CCCC1 the “Percent Effect” value was -7.138%.
For O=C(O)C(F)(F)F.O=C(O)C(F)(F)F.c1cncc(COCc2nnc3n2CCN(CC2CC2)C3)c1, the “Percent Effect” value was -1.478%.
In the case of O=S(=O)(NC(CO)Cc1c[nH]c2ccccc12)c1cncc(F)c1 (centres undefined), the “Percent Effect” value was 0.282%.
For COc1ccc(CN2CCn3cc(Cn4cccn4)nc3C2)cc1.O=C(O)C(F)(F)F, the “Percent Effect” value was -6.787%.
For CN(C)Cc1cc(=O)n2c(n1)CN(CC1CC1)CCC2, the “Percent Effect” value was 1.173%.
In the case of Cc1nc(-c2cc(C(=O)N3CCN(C)CC3)c3ccccn23)cn1C, the “Percent Effect” value was 1.368%.
For CCn1cc(NC(=O)C2CCN(CC(=O)N3CCOCC3)CC2)cn1, the “Percent Effect” value was -4.13%.
For O=C(O)C(F)(F)F.c1ccc(N2CCOC3(CCCN(c4nncs4)C3)C2)nc1 (centres undefined), the “Percent Effect” value was -13.18%.
For c1cnn(CC2CN(c3ncnc4ccsc34)CCO2)c1 (centres undefined), the “Percent Effect” value was -13.22%.
For CSCc1noc(-c2nc3c([nH]2)CCCNC3=O)n1, the “Percent Effect” value was 14.73%.
c1cncc(-c2nc(C3CC3)ncc2-c2ccnc(N3CCCC3)n2)c1 was tested, and the “Percent Effect” value was 90.28%.
For Cc1nc(-c2cc(Cl)cc3c2OC(CN)C3)c[nH]1 (centres undefined), the “Percent Effect” value was -15.93%.
With O=C(C1CCOCC1)N1CC[C@@](O)(c2ccccc2)[C@H]2CCCC[C@@H]21 the “Percent Effect” value was 1.669%.
COc1ccc(F)cc1S(=O)(=O)N1CCC(OC)CC1 was tested, and the “Percent Effect” value was 11.35%.
With CC(C)(C)c1ncc(C(=O)N2CCN(C(=O)c3ccc[nH]3)CC2)c(O)n1 the “Percent Effect” value was -10.28%.
With O=C(c1cc(F)cc(Cl)c1)N1C[C@@H]2CC[C@H](C1)N(Cc1ccccc1)C2 the “Percent Effect” value was 106.3%.
For Cc1ccccc1C(=O)N1CCOCC1CN(C)C.O=CO (centres undefined), the “Percent Effect” value was -21.7%.
For Cc1ccc(N2CCC3(CC2)CCN(C2CCOCC2)CC3)nn1.O=C(O)C(F)(F)F, the “Percent Effect” value was -17.16%.
For COc1cc(C)nc(N2CCN(Cc3nccn3C)CC2)n1, the “Percent Effect” value was 16.21%.
In the case of COCC(=O)N1CCN(CC2CC2)c2ncccc2C1, the “Percent Effect” value was 17.09%.
In the case of Cc1cc(CSCc2ccccn2)on1, the “Percent Effect” value was -5.175%.
With COCC1c2c(cnn2CC2CC2)CCN1Cc1cccs1.O=C(O)C(F)(F)F.O=C(O)C(F)(F)F (centres undefined) the “Percent Effect” value was -10.1%.
CC(C)Sc1ncccc1C(=O)NCc1ccc(CS(C)(=O)=O)cc1 was tested, and the “Percent Effect” value was 3.251%.
With O=C(c1ccccc1F)N1CCN(c2ccc(-n3cccn3)nn2)CC1 the “Percent Effect” value was 5.073%.
CC(C)Oc1cc(N2CCCC(O)C2)nc(N)n1 (centres undefined) was tested, and the “Percent Effect” value was -24.67%.
In the case of O=C(NC[C@H]1OC[C@@H](NC2CCC(F)(F)CC2)[C@@H]1O)C1CCCC1, the “Percent Effect” value was 8.921%.
COc1c(CNCc2cccc(CS(C)(=O)=O)c2)c(C)nn1C was tested, and the “Percent Effect” value was -2.544%.
In the case of COc1ccc(CC(=O)N(C)C2CCN(C)C2=O)cc1F (centres undefined), the “Percent Effect” value was -7.072%.
In the case of N#CCCCS(=O)(=O)NC(=O)c1cccc(Cl)c1F, the “Percent Effect” value was -1.006%.
CCCS(=O)(=O)N1CC[C@H]2O[C@H](c3nnc(C)o3)CC[C@H]21 was tested, and the “Percent Effect” value was -25.7%.
With CC(C)(C)NC(=O)N1CCC(Oc2ccc(C(F)(F)F)cn2)CC1 the “Percent Effect” value was 116.4%.
In the case of CCc1nnc2ccc(NCC3(N4CCCCC4)CCOCC3)nn12, the “Percent Effect” value was -22.71%.
For O=C(NCC1CCCCC1)N1C[C@H]2C[C@H](C(=O)N3CCOCC3)[C@@H](C1)O2, the “Percent Effect” value was -10.09%.
COCc1cccc(CNCc2c(C)nn(C)c2N2CCOCC2)c1 was tested, and the “Percent Effect” value was 117.6%.
In the case of COc1cc(CNC2CCCN(c3ncccn3)C2)cc2c1OCO2 (centres undefined), the “Percent Effect” value was -8.887%.
With CCC(Nc1nnnn1-c1ccccc1)C(=O)NCc1cccs1 (centres undefined) the “Percent Effect” value was -3.486%.
For COc1ccc2c(c1)[C@@H](CCNC(C)=O)CC(C)(C)O2, the “Percent Effect” value was 118.9%.
COCC1COCCC12CCN(CCc1ccccc1)CC2.O=C(O)C(F)(F)F (centres undefined) was tested, and the “Percent Effect” value was 7.834%.
For C[C@@H]1CN(CC(C)(C)N2CCOCC2)CC[C@@]1(O)C1CCOCC1, the “Percent Effect” value was 4.466%.
In the case of CC(=O)N1CCC2(CC1)C(=O)N(C)c1ccc(F)cc12, the “Percent Effect” value was -20.1%.
For Cc1cccc(OC2CCN(c3nccnc3C#N)CC2)n1, the “Percent Effect” value was 4.563%.
CCO[C@H]1CO[C@@]2(CCCN(S(=O)(=O)c3ccccc3)C2)C1 was tested, and the “Percent Effect” value was -23.06%.
For O=C(NCc1ccc(F)cc1)NCC(O)(c1ccco1)C1CC1 (centres undefined), the “Percent Effect” value was -0.2956%.
For Cc1nc(C(C)C)sc1C(=O)N1CCC(C(N)=O)CC1, the “Percent Effect” value was 81.6%.
With CC(C)NCc1cccnc1N1CCN(c2ccccn2)CC1 the “Percent Effect” value was -3.713%.
For CCOC(C)c1nc(CN2CCN(Cc3cccnc3)CC2)cs1 (centres undefined), the “Percent Effect” value was -1.889%.
CS(=O)(=O)CCN(CCc1cccc(F)c1)C1CC1 was tested, and the “Percent Effect” value was 102.8%.
Cc1cc(C(C)NC(=O)Cn2nc(C)c3ccccc3c2=O)c(C)o1 (centres undefined) was tested, and the “Percent Effect” value was -1.65%.
For CCS(=O)(=O)NC[C@]12COC[C@H]1CN(Cc1ccsc1)C2.O=C(O)C(F)(F)F, the “Percent Effect” value was -7.396%.
Cc1cncc(C(=O)N2CCC(Cn3cc(-c4ccsc4)nn3)CC2)c1 was tested, and the “Percent Effect” value was -0.4456%.
In the case of CCc1nc(CNC2CCCCNC2=O)cs1 (centres undefined), the “Percent Effect” value was -6.937%.
In the case of Cc1noc([C@@H]2CC[C@@H]3[C@@H](CCN3S(=O)(=O)C3CC3)O2)n1, the “Percent Effect” value was -8.52%.
In the case of O=C(C[C@@H]1COC[C@H]2CN(C(=O)c3ccccn3)C[C@@H]12)N1CCCC1.O=C(O)C(F)(F)F, the “Percent Effect” value was 106.7%.
In the case of CC(C)(C)CCN1CCN(c2snc(Cl)c2C#N)CC1, the “Percent Effect” value was -4.564%.
In the case of CC(=O)N1CCCN(C(C)C(=O)Nc2ccnn2C(C)C)CC1 (centres undefined), the “Percent Effect” value was 14.5%.
CC(C)N1CCC(N2CCCC(C(=O)NCC3(C)COC3)C2)CC1 (centres undefined) was tested, and the “Percent Effect” value was -5.464%.
With OC1(CN2CCCCC2)CCN(Cc2c[nH]c(CC3CCCC3)n2)C1 (centres undefined) the “Percent Effect” value was 5.378%.
For CN1CCC(N(C)C[C@H]2CC[C@@H](Cc3ccc4occc4c3)O2)CC1, the “Percent Effect” value was -18.26%.
In the case of CCN(CC)C(=O)CN(C)CCn1nc2ccccn2c1=O, the “Percent Effect” value was 106.3%.
For Cc1nc(CN(C)C2CCN(Cc3ccc(C(N)=O)cc3)C2)no1 (centres undefined), the “Percent Effect” value was 137.1%.
With Cc1cc(NC(=O)N(C)CCN2CCN(c3ccccc3)CC2)on1 the “Percent Effect” value was -6.324%.
Cc1cc(-c2nccs2)nc(C2CCN(Cc3ccncc3)CC2)n1.Cl was tested, and the “Percent Effect” value was 130.1%.
In the case of Cc1nn(C)c(N2CCOCC2)c1CNC1CCN(C(C)(C)C)CC1, the “Percent Effect” value was -15.17%.
For CCCOc1cccc(NS(=O)(=O)c2cc(C(=O)O)cs2)c1, the “Percent Effect” value was 12.59%.
With N#Cc1nccnc1NC1CCN(c2c(F)cccc2F)C1 (centres undefined) the “Percent Effect” value was 7.205%.
COc1ccc(CNC(=O)NCc2c(C)cc(C)[nH]c2=O)cc1 was tested, and the “Percent Effect” value was -8.384%.
With O=C(O)C(F)(F)F.O=C(O)C(F)(F)F.O=C(O)C(F)(F)F.c1cnc(N2CCN(C3CCC[C@@H]4CN(CC5CC5)C[C@H]34)CC2)nc1 (some centres undefined) the “Percent Effect” value was -9.573%.
In the case of COCCC1CCCCN1C(=O)c1coc(COc2ccccc2F)n1 (centres undefined), the “Percent Effect” value was 108.5%.
In the case of Cl.Cl.O=C(NCc1cncc2c1CCN(CC1CCOC1)C2)c1ccco1 (centres undefined), the “Percent Effect” value was 105%.
For O=C(Nc1cnc(Oc2ccccc2)nc1)C1CC1, the “Percent Effect” value was 12.01%.
CCCNC(=O)CNC(=O)CCc1ccccc1Br was tested, and the “Percent Effect” value was 0.9662%.
For CCc1nn(C)c(Cl)c1CN1CCN(c2nc(C(N)=O)cs2)CC1, the “Percent Effect” value was 12.42%.
In the case of COc1cccc(CN2CCC(c3nccn3C(C)C)CC2)c1, the “Percent Effect” value was 7.494%.
CCCC(=O)NCCc1nc2cc(-c3ccc(OC)cc3)ncn2n1 was tested, and the “Percent Effect” value was 102.6%.
With Cc1noc(C)c1CN1CCC2(CCN(Cc3cccc(F)c3)CC2)C1.O=C(O)C(F)(F)F.O=C(O)C(F)(F)F the “Percent Effect” value was 108.5%.
For Cl.Cl.c1ccc2c(c1)C(NC1CCCC1)CC21CCNCC1 (centres undefined), the “Percent Effect” value was 102.9%.
With COC1CCN(c2cc(C(C)C)nc3ccnn23)C1 (centres undefined) the “Percent Effect” value was -6.556%.
For Cc1ccc2oc(CNC(C)c3nnc4n3CCCC4)cc2c1 (centres undefined), the “Percent Effect” value was -13.95%.
For COCCN1CCO[C@@H]2CN(Cc3sccc3C)C[C@@H]2C1.O=C(O)C(F)(F)F.O=C(O)C(F)(F)F, the “Percent Effect” value was -3.44%.
Cc1ccc(CNC(=O)CCN2CCN(c3ccccn3)CC2)n1C was tested, and the “Percent Effect” value was 5.614%.
With CC(C)NC(=O)N1CCN2C(=O)OC[C@H]2C1 the “Percent Effect” value was -2.318%.

— ChEMBL document CHEMBL3988442, “University of Dundee, Small-Polar-MMV Screening Library” (2021)
